Only some compounds are listed: those with a hit (about 1.7% of all), similar ones and a draw of the others.
TrxR1 substrate: rat thioredoxin reductase 1 substrate activity | O89049 | purified TrxR1 substrate turnover, NADPH consumption readout | Potency, µM (titrated, usually from 114 µM), without a hit: top-dose activity change, negative = substrate turnover | 390,000 tested, 0.01% active; also: % is scaled to controls: 0 for no effect and ±100 for the full control effect; nearly all actives have a fitted effect of over 50% in size
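Rat TrxR1, dispensed at 90 nM, was prereduced with 400 uM NADPH (final) for 5 min at ~22 deg C, then incubated with compound 15 min before 400 uM selenite. A first-read NADPH fluorescence drop versus no-compound background flagged substrates.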
GRP78 ERSR act: ER stress response induction in glioma; U87-MG GRP78 promoter luciferase reporter, 16 h; Potency, µM, for the others: at the highest dose activation, actives largely listed as activators; 420,000 tested, 0.02% active; AID 602332; also: series mostly up to about 76 µM; % of control where 0% means no effect; nearly all actives have a fitted effect of over 35% in size
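ERSR induction read as luciferase luminescence (Bright-Glo, 10 min at room temperature) in stably transfected human U87-MG glioma cells exposed to compounds for 16 h, using GRP78 as sensor.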
TrxR1 inh: inhibitors of rat thioredoxin reductase 1. 390,000 tested, 1% active. O89049. Potency, µM (doses to about 114 µM), for inactives: at the highest dose activity change, negative = inhibition, actives largely listed as inhibitors. recombinant rTrxR1, NADPH fluorescence consumption, selenite substrate; also: % is scaled to controls: 0 for no effect and ±100 for the full control effect; nearly all actives have a fitted effect of over 65% in size
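Rat TrxR1 (90 nM in the dispensed reagent) was pre-reduced with 400 uM NADPH for 5 min at room temperature, then incubated with compound for 15 min. After 400 uM selenite was added, NADPH fluorescence (Ex 340/Em 450 nm) was followed for 8 min.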
mIDH1 inhibitor: human IDH1 R132H inhibition; O75874; IDH1-R132H enzyme, NADPH consumption, diaphorase/resazurin fluorescence; Potency, µM (top dose mostly 76.6 µM), without a hit: at the top dose activity change, negative = inhibition, usual class: inhibitors; 390,000 tested, 0.093% active; also: % is scaled to controls: 0 for no effect and ±100 for the full control effect; nearly all actives have a fitted effect of over 65% in size
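IDH1-R132H (0.5 ug/mL dispensed) in pH 7.5 Tris buffer was preincubated 30 min with compound, then given a substrate mix of 0.016 mM NADPH and 2 mM alpha-KG for 80 min at room temperature; remaining NADPH was read by diaphorase/resazurin fluorescence.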
12-LOX inh: inhibitors of human 12S-lipoxygenase ALOX12; P18054; purified 12hLO, xylenol orange hydroperoxide absorbance; Potency, µM (top dose mostly 108 µM), for the others: at the highest dose activity change, negative = inhibition, hits mostly inhibitors; 580,000 tested, 1.1% active; AID 1671190; also: % is scaled to controls: 0 for no effect and ±100 for the full control effect
Target sequence (P18054 whole entry, looked up): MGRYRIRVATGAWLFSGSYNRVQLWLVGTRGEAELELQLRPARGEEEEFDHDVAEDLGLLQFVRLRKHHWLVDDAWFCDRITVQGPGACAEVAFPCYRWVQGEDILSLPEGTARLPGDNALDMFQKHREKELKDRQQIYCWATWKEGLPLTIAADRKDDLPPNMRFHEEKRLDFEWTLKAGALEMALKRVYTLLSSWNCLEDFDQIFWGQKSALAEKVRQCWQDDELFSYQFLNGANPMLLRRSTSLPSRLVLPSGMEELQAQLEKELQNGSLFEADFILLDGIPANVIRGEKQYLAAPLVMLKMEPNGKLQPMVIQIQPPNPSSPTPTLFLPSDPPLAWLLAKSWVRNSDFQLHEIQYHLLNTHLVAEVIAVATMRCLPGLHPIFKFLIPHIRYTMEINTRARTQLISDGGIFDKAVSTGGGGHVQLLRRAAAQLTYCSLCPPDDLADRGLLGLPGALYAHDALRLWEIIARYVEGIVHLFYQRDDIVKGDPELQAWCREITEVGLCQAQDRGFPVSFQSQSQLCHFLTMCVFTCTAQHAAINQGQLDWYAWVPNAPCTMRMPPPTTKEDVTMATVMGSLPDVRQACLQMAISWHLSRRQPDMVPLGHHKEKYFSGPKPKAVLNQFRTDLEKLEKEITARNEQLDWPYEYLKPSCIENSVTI
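Purified human 12hLO (150 nM final) in 25 mM Hepes, 0.01% Triton X-100, pH 7.0 was preincubated 15 min at room temperature with compound. Then 40 uM arachidonic acid was added, 30 min. Hydroperoxide was read by Fe-XO absorbance ratio 573/405 nm.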
Apoferritin bind: binds horse apoferritin like a general anesthetic | P02791 | apoferritin/1-aminoanthracene competitive binding, fluorescence | Potency, µM (highest dose often 77.5 µM), without a hit: top-dose activity change, negative = displacement, actives largely listed as inhibitors | 350,000 tested, 0.074% active; also: % is scaled to controls: 0 for no effect and ±100 for the full control effect; nearly all actives have a fitted effect of over 20% in size
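Read-out: endpoint 1-AMA fluorescence, excitation 380 nm and emission 535 nm, after compounds sit 10 min at room temperature with 10 uM horse-spleen apoferritin in 50% saturated 1-AMA/PBS. Values come from four-parameter Hill fits.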
The depositor's hits bear a star; ? = inconclusive; / = no result given; ! = not active in a repeat; [ ] = remark or other dose. Calls follow the shape of the dose curve; as a rule, active = well fitted curve in the direction sought with a large enough effect; inconclusive = small, poorly fitted or top-dose-only effect, or another doubt; inactive = no such curve, though single readings can be large; an effect the other way counts as inactive or inconclusive. Potency is read from the fitted curve at half-maximal effect.

SMILES | TrxR1 substrate | GRP78 ERSR act | TrxR1 inh | mIDH1 inhibitor | 12-LOX inh | Apoferritin bind
C/C=C(/C(=C/C)c1ccc(O)cc1)c1ccc(O)cc1 | -11% | 7% | -8% | -8% | 50µM*! | ?
Clc1ccc(-c2ncc3ccccn23)cc1 | 21% | 2% | -20% | 3% | ? | -14%
COc1ccc(Nc2c(-c3cc(Br)ccc3O)nc3ncccn23)cc1OC | -1% | 2% | 10% | -6% | -6% | -15%
O=c1c2ccccc2sn1-c1ccc(Cl)cc1 | / | -4% | / | 7% | 0.25µM* | /
Cc1ccncc1-c1c(C)nn2c1N(Cc1ccc(C(=O)O)cc1)CCC2 | / | / | / | / | 16µM* | /
COc1ccc(-c2ccc(CCC(=O)Nc3ccccc3OC)o2)cc1 | / | / | / | / | -20% | /
COc1cccc(C(=O)N2C[C@@H](CO)[C@H](c3nc(C)no3)C2)c1OC | / | / | / | / | 51% | /
O=C(NC1CCN(c2cc(C(F)(F)F)ncn2)CC1)c1ccccc1 | / | / | / | / | 45µM* | /
CC(C)CCC(=O)N1CCC2(CC1)N(c1ccccc1)C(=O)CS2(=O)=O | / | / | / | / | 31% | /
C/C(=N\NC(=S)NCc1ccccc1)c1ccc(Cl)s1 | -17%[57.1 µM] | -3% | 21%[57.1 µM] | 8% | ? | 4%
Cc1cc2n(n1)SC(Nc1cc(Cl)ccc1Cl)N2 (centres undefined) | 1% | 10% | 7.1µM* | 4% | ? | 1%
CN(CCOc1ccccc1F)C(=O)c1cn(C)c2ccccc12 | / | / | / | / | 1% | /
CC(=O)c1ccc(NC(=O)CSc2nnc(-c3ccco3)c(-c3ccco3)n2)cc1 | -3%[57.1 µM] | 1% | 7.1µM* | 4% | ? | -11%
CCOc1cc(-c2ccccc2)sc1C(=O)O | / | / | / | / | -25% | /
O=C1C=CC(=O)c2c(O)c(N3CCN(CCOCCO)CC3)c(Br)c(O)c21 | ? | -14% | ? | 19% | ? | /
CCOc1ccc2c(c1)n([O-])c1c([n+]2=O)CCCC1 | 32% | -1% | 50µM* | 0% | 18% | 8%
Cc1cc(C)n(CC2(Cn3cc(C4CCCNC4)nn3)CC2)n1 (centres undefined) | / | / | / | / | 14µM* | /
COc1ccc2nc(-c3ccco3)c(-c3ccco3)nc2c1 | 28% | -2% | 8.9µM* | 16% | 18µM* | 360%
CCOC(=O)c1c(C)oc2c1c1c(c3ccccc32)OCN(Cc2cccnc2)C1 | 2% | 3% | 1.4µM* | 7% | / | -9%
COc1ccc(-c2cn(C)c(=O)n3cc(CN(C)C)nc23)cc1OC | / | / | / | / | -2%[176 µM] | /
O=C(N/N=C\c1ccccc1)c1cccc(C(=O)N/N=C\c2ccccc2)n1 | 1% | 3% | 12% | -13% | 202% | /
CCc1cc(=O)oc2c(C)c(OCc3ccccc3)ccc12 | / | / | / | / | 4% | /
CC(N=Cc1cc([N+](=O)[O-])ccc1O)c1ccccc1 (centres undefined) | -6% | -2% | 3% | 1% | -14% | ?
C[C@@H]1CN([C@@H](C)CO)C(=O)c2cc(C#CC3CCCCC3)cnc2O[C@@H]1CN(C)S(=O)(=O)c1ccc(F)cc1 | / | -3% | / | 1% | 40µM* | /
O=C1NC(=Nc2ccccc2)S/C1=C\C=C\c1ccco1 | -11% | 3% | 79µM* | -1% | 50µM* | -21%
SMILES | TrxR1 substrate | GRP78 ERSR act | TrxR1 inh | mIDH1 inhibitor | 12-LOX inh | Apoferritin bind
Cc1c2c(nc3ccccc13)CCSC2 | / | / | / | / | 4.5µM* | /
CC(NC(=O)NCc1ccn[nH]1)c1ccc2c(c1)OCCCO2 (centres undefined) | / | / | / | / | 33% | /
COc1ccccc1CNCc1ccc(C)cc1 | 2% | -1% | -5% | 8% | 1µM* | -2%
Clc1cccc(N/N=C/C(Br)=C/c2ccccc2)c1 | / | / | / | / | 11µM* | /
O=C(Cc1ccc(Cl)cc1)N1CCN(c2ccccc2O)CC1 | / | / | / | / | 32µM* | /
Cc1ccc(SC(CC(=O)c2ccc(C)cc2)C(=O)O)cc1 (centres undefined) | -4% | -16% | 40µM* | -1% | 3% | -11%
CN1CCN(C(=O)c2cccnc2-c2nc3ccccc3s2)CC1 | / | / | / | / | 32µM* | /
Cc1nc2c(OCc3ccccc3)cccn2c1N(C)C(=O)C1CCCCC1 | / | -3% | / | / | 50µM* | /
O=C(O)CCc1ccc(-c2ccc(Cl)cc2)o1 | 7% | 5% | 18µM* | -5% | ? | -15%
CCOc1ccc(NC(=O)c2nc(S(=O)(=O)Cc3ccccc3C)ncc2Cl)cc1 | -3% | -11% | 14µM* | / | / | /
O=C(CC[C@@H]1CNC(=O)[C@@H]2C[C@H](NCc3ccc(F)cc3)CN12)NCc1ccccc1 | / | / | / | / | 85%[176 µM] | /
CC(=O)N1C[C@@H]2CCCN3CCC[C@@H]([C@H]23)[C@H]1CCCC(=O)N1CCNC(=O)C1 | / | / | / | / | 32% | /
COc1cc(C2C(C#N)=C(N)N(c3cccnc3)C3=C2C(=O)CCC3)ccc1O (centres undefined) | -7% | -2% | -23% | 2% | -20% | -18%
Cc1ccc(S(=O)(=O)c2nc(S(C)(=O)=O)sc2N2CCC(C)CC2)cc1 | 5% | -16% | 13µM* | -3% | 13% | -5%
C=CCN(CC=C)c1cnn(-c2nc3ccccc3[nH]2)c(=O)c1Cl | 12% | -2% | 3% | 6% | 8% | -2%
O=C(O)CNc1ccc(S(=O)(=O)C(F)(F)F)cc1[N+](=O)[O-] | 0% | -4% | 16% | -6% | 4µM* | -7%
Cc1csc(NC(=O)/C=C/c2ccco2)n1 | -13% | -5% | ? | 4% | -11% | -7%
CC(C)CC(=O)NC1(C(F)(F)F)C(=O)Nc2c1c(=O)[nH]c(=O)n2-c1ccccc1 (centres undefined) | 6% | -2% | 8% | -2% | 32µM* | -18%
Cc1cc(NS(=O)(=O)c2ccc(NC(=S)NC(=O)c3cccc(S(=O)(=O)N(C)C)c3)cc2)no1 | 1% | -3% | -11% | 0% | ? | -9%
CCc1cc(C(=O)NNC(=S)NC(=O)c2ccccc2)cs1 | / | / | / | / | 40µM* | /
CCOC(=O)C1CCN(C(=O)c2cc3c(ccc4ccccc43)o2)CC1 | -7% | -4% | -11% | -1% | -1% | -24%
CCC(=O)N1CCN(c2nc3c(s2)CC(C(=O)NCc2ccccc2)CC3)CC1 (centres undefined) | / | / | / | / | 33% | /
CC(=O)Nc1cccc(CN2CCC(N3CCCNC3=O)CC2)c1 | / | / | / | / | 11%[176 µM] | /
COc1ccc(S(=O)(=O)NNc2nc(C)cc(C)n2)cc1Br | 0% | -1% | 11% | -6% | 32µM* | /
